As a reminder, the AC50 is the midpoint of the concentration-response curve, whichever way the signal moves.

39 compounds from PubChem BioAssay (NCATS) can be followed below.

Calls of active or inactive are those of the source. The call rests on the fitted dose curve.

For the assay the following is noted: Ebola virus entry assay, blue channel fluorescence.
`O=C(O)C[C@H](O)C[C@H](O)/C=C/c1c(C2CC2)nc2ccccc2c1-c1ccc(F)cc1`: the outcome was inactive.

As to `CCN1C(=O)NC(c2ccccc2)C1=O` (centres undefined), the call was inactive. Same read-out and setting: the entry for `Nc1nc(=O)n([C@@H]2CS[C@H](CO)O2)cc1F` is “inactive”. As to `CC(C)(C)NC[C@H](O)COc1ccccc1C1CCCC1`, the AC50 was 4.47 µM (active). As to `CN=C1CN(O)C(c2ccccc2)=c2cc(Cl)ccc2=N1`, the call was inactive.

With `CNCCC=C1c2ccccc2CCc2ccccc21`, the AC50 was 8.91 µM (active). With `CC(=O)NC[C@H]1CN(c2ccc(N3CCOCC3)c(F)c2)C(=O)O1`, the call was inactive. On the same count and under the same terms, to `CCN(CC)CC#CCOC(=O)C(O)(c1ccccc1)C1CCCCC1` (centres undefined) belongs “inactive”; to `Nc1nc(NC2CC2)c2ncn([C@@H]3C=C[C@@H](CO)C3)c2n1`, “inactive”; to `CN1C(=O)C(O)N=C(c2ccccc2)c2cc(Cl)ccc21` (centres undefined), “inactive”. As to `CCCCC(=O)N(Cc1ccc(-c2ccccc2-c2nn[nH]n2)cc1)[C@@H](C(=O)O)C(C)C`, the result was inactive. On the same count and under the same terms, to `CC=CC1=C(C(=O)O)N2C(=O)[C@H](NC(=O)[C@H](N)c3ccc(O)cc3)[C@@H]2SC1` belongs “inactive”; to `CO[C@@]1(NC(=O)C2SC(=C(C(N)=O)C(=O)O)S2)C(=O)N2C(C(=O)O)=C(CSc3nnnn3C)CS[C@@H]21` (some centres undefined), “inactive”. Same read-out and setting: to `CCCCCCCN(CC)CCCC(O)c1ccc(NS(C)(=O)=O)cc1` (centres undefined) belongs “inactive”.

For `CC(C)(O/N=C(\C(=O)N[C@@H]1C(=O)N2C(C(=O)[O-])=C(C[n+]3ccccc3)CS[C@H]12)c1csc(N)n1)C(=O)O`, the result was inactive. Consider `O=C(O[C@H]1CN2CCC1CC2)N1CCc2ccccc2[C@@H]1c1ccccc1`, for which the AC50 was 10 µM (active).

With `CC[C@H]1OC(=O)[C@H](C)[C@@H](O[C@H]2C[C@@](C)(OC)[C@@H](O)[C@H](C)O2)C(C)[C@@H](O[C@@H]2O[C@H](C)C[C@H](N(C)C)[C@@H]2O)[C@](C)(OC)C[C@@H](C)C(=O)[C@H](C)[C@@H](O)[C@]1(C)O` (some centres undefined), the AC50 was 7.94 µM (active).

Take `CN(C)CCOc1ccc(/C(=C(/CCCl)c2ccccc2)c2ccccc2)cc1`: the AC50 is 4.47 µM (active). As to `CO/N=C(\C(=O)N[C@@H]1C(=O)N2C(C(=O)O)=CCS[C@H]12)c1csc(N)n1`, the result was inactive. Still for that read-out and setting: to `Nc1nc2ccc(OC(F)(F)F)cc2s1` belongs “inactive”; to `C=CC(N)CCC(=O)O` (centres undefined), “inactive”. Regarding `C[C@]1(O)CC[C@H]2[C@@H]3CCC4=CC(=O)CC[C@]4(C)[C@@]3(F)[C@@H](O)C[C@@]21C`, the compound was called inactive. The same measure, in the same setting: the entry for `CC(C)[C@H]1C(=O)N2CCC[C@H]2[C@]2(O)O[C@](NC(=O)[C@@H]3C[C@@H]4c5cccc6[nH]cc(c56)C[C@H]4N(C)C3)(C(C)C)C(=O)N12` is “inactive”; for `CN[C@@H]1[C@H](O[C@H]2[C@H](O[C@H]3[C@H](O)[C@@H](O)[C@H](N=C(N)N)[C@@H](O)[C@@H]3N=C(N)N)O[C@@H](C)[C@]2(O)C=O)O[C@@H](CO)[C@H](O)[C@H]1O` it is “inactive”. On the same count and under the same terms, the entry for `Nc1ccc(C(=O)O)c(O)c1` is “inactive”. Same read-out and setting: to `CCC(=O)OC(OP(=O)(CCCCc1ccccc1)CC(=O)N1C[C@H](C2CCCCC2)C[C@H]1C(=O)O)C(C)C` (some centres undefined) belongs “inactive”; to `CCC[C@@]1(CCc2ccccc2)CC(O)=C([C@H](CC)c2cccc(NS(=O)(=O)c3ccc(C(F)(F)F)cn3)c2)C(=O)O1`, “inactive”. Consider `CC(C)(C)NC(=O)[C@@H]1C[C@@H]2CCCC[C@@H]2CN1C[C@@H](O)[C@H](Cc1ccccc1)NC(=O)[C@H](CC(N)=O)NC(=O)c1ccc2ccccc2n1`, for which the compound was classed as inactive. The same measure, in the same setting: to `COc1cc([C@@H]2c3cc4c(cc3[C@@H](O[C@@H]3O[C@@H]5CO[C@@H](c6cccs6)O[C@@H]5[C@H](O)[C@@H]3O)[C@H]3COC(=O)[C@H]23)OCO4)cc(OC)c1O` belongs “inactive”. Same read-out and setting: to `CCOC(=O)[C@H](CCc1ccccc1)N[C@H]1CCCN2CCC[C@@H](C(=O)O)N2C1=O` belongs “inactive”; to `Cn1nnc2c(C(N)=O)ncn2c1=O`, “inactive”; to `CN1CCN2c3ncccc3Cc3ccccc3C2C1` (centres undefined), “inactive”. Still for that read-out and setting: to `O=C1Nc2ccc(Cl)cc2C(c2ccccc2Cl)=NC1O` (centres undefined) belongs “inactive”. As for `CN[C@@H]1CCc2[nH]c3ccc(C(N)=O)cc3c2C1`, the call was inactive. Still for that read-out and setting: the entry for `CC(C)C[C@H]1C(=O)N2CCC[C@H]2[C@]2(O)O[C@](NC(=O)[C@@H]3C=C4c5cccc6[nH]c(Br)c(c56)C[C@H]4N(C)C3)(C(C)C)C(=O)N12` is “inactive”; for `Cc1nnc2n1-c1ccc(Cl)cc1C(c1ccccc1)=NC2` it is “inactive”. On the same count and under the same terms, the entry for `CO[C@@H]1[C@@H](O[C@@H]2O[C@H](C)[C@@H](O[C@H]3C[C@@](C)(O)[C@@H](O)[C@H](C)O3)[C@H](N(C)C)[C@H]2O)[C@@H](CC=O)C[C@@H](C)[C@@H](O[C@@H]2CC[C@H](N(C)C)[C@@H](C)O2)/C=C/C=C/C[C@@H](C)OC(=O)C[C@H]1O` is “inactive”. Take `CN1[C@@H]2CC[C@H]1CC(OC(c1ccccc1)c1ccccc1)C2` (some centres undefined): the half-maximal activity concentration (AC50) was 5.01 µM (active). Take `CN[C@H](CC(C)C)C(=O)N[C@H]1C(=O)N[C@@H](CC(N)=O)C(=O)N[C@H]2C(=O)N[C@H]3C(=O)N[C@H](C(=O)N[C@@H](C(=O)O)c4cc(O)cc(O)c4-c4cc3ccc4O)[C@H](O)c3ccc(c(Cl)c3)Oc3cc2cc(c3O[C@@H]2O[C@H](CO)[C@@H](O)[C@H](O)[C@H]2O[C@H]2C[C@](C)(N)C(O)[C@H](C)O2)Oc2ccc(cc2Cl)[C@H]1O` (some centres undefined): the compound was classed as inactive.
